Source: PubChem BioAssay
The list is not random: actives were taken first. Their share in the collection is about 19%.
MCF10A rereplic: induces DNA re-replication in MCF 10a normal breast cells; MCF 10A DNA re-replication, Hoechst nuclear intensity, 48 h; Potency, µM (titrated, usually from 46.1 µM), for the others: at the highest dose activity, positive = re-replication, actives largely listed as activators; 350,000 tested, 2.9% active; AID 624296; note: potency is the fitted concentration of half-maximal effect; % of control where 0% means no effect; nearly all actives have a fitted effect of over 50% in size
SW480 rerep: DNA re-replication induction in SW480 cells; AID 624297; 340,000 tested, 1.8% active; SW480 DNA re-replication, Hoechst DNA content imaging, 48 h; Potency, µM (highest dose often 46.1 µM), inactives show at the highest dose re-replication activation, most hits filed as activators; note: potency is the fitted concentration of half-maximal effect; % of control where 0% means no effect; nearly all actives have a fitted effect of over 55% in size
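250 cells/well; 23 nL cpd via pin tool; 48 hr, 37 C, 5% CO2; Hoechst 40 min; imager read of total nuclear intensity, ex 405/em 500-530 nm.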
TDP1 cell noCPT: qHTS for Inhibitors of human tyrosyl-DNA phosphodiesterase 1 (TDP1): qHTS in cells in absence of CPT. DT40 Tdp1-/- hTDP1 cells, no CPT, ATP luminescence, 48 h. Potency, µM (series often up to 46.2 µM), for the others: at the top dose activity change, negative = growth inhibition, hits mostly inhibitors. 420,000 tested, 15% active. AID 686978, 2013; note: potency is the fitted concentration of half-maximal effect; % is set by controls: 0 for no effect and ±100 for the full control effect; nearly all actives have a fitted effect of over 55% in size
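Compound effects on proliferation are scored in DT40 Tdp1-/-;hTDP1 cells in the absence of CPT. ATP levels (CellTiter-Glo luminescence) are recorded after a ≥48 hr, 37 °C incubation.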
TDP1 cell CPT: DT40-hTDP1 cell growth loss with CPT; 420,000 tested, 12% active; Potency, µM (highest dose often 46.2 µM), for inactives: at the top dose activity change, negative = growth inhibition, usual class: inhibitors; chicken DT40 Tdp1-/-;hTDP1 cells + 20 nM CPT, ATP luminescence, 48 h; note: potency is the fitted concentration of half-maximal effect; % is set by controls: 0 for no effect and ±100 for the full control effect; nearly all actives have a fitted effect of over 55% in size
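Chicken DT40 Tdp1-/- cells stably complemented with human TDP1 were seeded at 400 cells/well in medium containing 20 nM camptothecin, exposed to pin-transferred compounds, and grown at 37 °C for at least 48 hr. Viability was read as ATP luminescence.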
BCR signal inh: chronic active BCR signaling inhibition; Potency, µM (series often up to 46.1 µM), inactives show top-dose activity change, negative = inhibition, hits mostly inhibitors; 340,000 tested, 0.05% active; ABC-DLBCL IkBa-CBG/CBR reporter, luminescence ratio, 4 h; AID 493014; active = well fitted inhibition curve with a large enough effect in the signal ratio, with a control signal flat, not every such curve was filed as active; inconclusive = small, poorly fitted or top-dose-only effect, or effect the other way, or a change in a side signal; the % refers to the signal ratio;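 note: potency is the fitted concentration of half-maximal effect; plate controls were basal doxycycline-induced cells for no effect and cells given 10 µM MG132 for full effect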
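Concentration-response series (up to 46 uM) were applied to TMD8 dual-reporter cells for 4 h at 37C with doxycycline. Green/red ratio, after filter-overlap correction, defined %Activity; red signal alone was normalised to basal cells and zero luminescence.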
IL1B secr inh: inhibitors of inflammasome signaling (IL-1 beta secretion); AID 743279; THP-1 LPS/ATP IL-1B secretion, AlphaLISA, 16 h; hits give low values; activity change, % at 57.5 µM; 360,000 tested, 4.7% active; in the data active = activity change below about -50%; inconclusive = mostly about -30% to -49%; note: % is set by controls: 0 for no effect and ±100 for the full control effect
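THP-1 cells pretreated 1 hr with compounds (up to 57.5 uM final), then stimulated with LPS (250 ng/mL final) plus ATP (1.25 mM final); secreted IL-1B measured by AlphaLISA after 16 hr, decreased signal indicating inhibition.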
The depositor's hits bear a star; [ ] = dose if it differs, or a comment. Unless noted, calls come from the whole dose curve; as a rule, active = well fitted curve in the direction sought with a large enough effect; inconclusive = small, poorly fitted or top-dose-only effect, or another doubt; inactive = no such curve, though single readings can be large; an effect the other way counts as inactive or inconclusive.

Screening COc1ccc(C(=O)NCC(c2ccc3c(c2)OCO3)N2CCOCC2)cc1OC (configuration not stated) returned TDP1 cell noCPT inconclusive and TDP1 cell CPT -23%.
Cc1nc2cnc(N(C)C)nc2n(CCc2ccccc2)c1=O was read as TDP1 cell noCPT 8.2µM* and TDP1 cell CPT 5.2µM*.
Screening CC(C)N(C(=O)[C@H]1C[C@H](CC(=O)NCCC2=CCCCC2)C(=O)N2CCc3c([nH]c4ccc(Cl)cc34)[C@]12C)C(C)C returned MCF10A rereplic inconclusive, SW480 rerep inconclusive, TDP1 cell noCPT 26µM*, TDP1 cell CPT 29µM*, BCR signal inh 3% and IL1B secr inh -22.
`CC(=O)C1=C(O)C=C2Oc3c(C(C)=O)c(O)c(C)c(O)c3[C@]2(C)C1=O` gave TDP1 cell noCPT 3% and TDP1 cell CPT 17%.
For O=[N+]([O-])c1cccc(/C=C/c2ccccc2)c1 the results were TDP1 cell noCPT 0% and TDP1 cell CPT 1%.
CCOc1ccc(NC(=O)N2CCC(c3nc4ccccc4o3)CC2)cc1 was read as MCF10A rereplic -6%, SW480 rerep 14%, TDP1 cell noCPT inconclusive, TDP1 cell CPT inconclusive, BCR signal inh 1% and IL1B secr inh -14.
`O=C(NNC(=O)c1ccccc1[N+](=O)[O-])Nc1ccc(Cl)cc1` gave MCF10A rereplic 3%, SW480 rerep -9%, TDP1 cell noCPT -20%, TDP1 cell CPT 9%, BCR signal inh inconclusive and IL1B secr inh -7.
For N#CSC(c1ccccc1)c1nc2ccccc2[nH]c1=O (configuration not stated) the results were MCF10A rereplic 3%, SW480 rerep 24%, TDP1 cell noCPT 26µM*, TDP1 cell CPT 6.5µM*, BCR signal inh 1% and IL1B secr inh 29.
For CCN(CC)S(=O)(=O)c1ccc(S(=O)(=O)N2CCC(C(=O)NC3CCN(Cc4ccccc4)CC3)CC2)cc1 the results were MCF10A rereplic -1%, SW480 rerep 0%, TDP1 cell noCPT -6%, TDP1 cell CPT 1%, BCR signal inh -8% and IL1B secr inh 4.
`COc1ccc(C(C(=O)NC2CCCC2)N(C(=O)c2snc(C(N)=O)c2N)c2ccccc2OC)cc1OC` (configuration not stated) gave MCF10A rereplic 8%, SW480 rerep -3%, TDP1 cell noCPT -9%, TDP1 cell CPT -28%, BCR signal inh -2% and IL1B secr inh -9.
`CCn1c2ccccc2c2cc(NC(=O)COc3cc(C)ccc3C)ccc21` gave TDP1 cell noCPT 9.2µM* and TDP1 cell CPT inconclusive.
Cc1ccc(C2c3c(oc4ccccc4c3=O)C(=O)N2c2nnc(C)s2)cc1 (configuration not stated) was read as TDP1 cell noCPT 21µM*, TDP1 cell CPT 13µM* and BCR signal inh 19%.
Cc1nnc(NC(=O)c2nc(S(=O)(=O)Cc3ccccc3)ncc2Cl)s1 was read as MCF10A rereplic inconclusive, SW480 rerep 1%, TDP1 cell noCPT 12µM*, TDP1 cell CPT 9.2µM*, BCR signal inh inconclusive and IL1B secr inh -103*.
Cc1ccc(NC(=O)c2nc[nH]c2C(=O)NCCCCCCNC(=O)c2[nH]cnc2C(=O)Nc2ccc(C)cc2)cc1 was read as MCF10A rereplic -2%, SW480 rerep 0%, TDP1 cell noCPT inconclusive, TDP1 cell CPT inconclusive, BCR signal inh 2% and IL1B secr inh inconclusive.
Screening COc1ccc(N(CC(=O)Nc2cc(Cl)ccc2OC)S(=O)(=O)c2c(C)noc2C)cc1 returned MCF10A rereplic inconclusive, SW480 rerep inconclusive, TDP1 cell noCPT 4.1µM*, TDP1 cell CPT 3.3µM*, BCR signal inh -12% and IL1B secr inh 0.
O=C(CSc1nnc(-c2cccnc2)o1)Nc1ccccc1F was read as MCF10A rereplic 4%, SW480 rerep -99%, TDP1 cell noCPT inconclusive, TDP1 cell CPT -19%, BCR signal inh -4% and IL1B secr inh -1.
Screening Cc1ccc(CNC(=O)CCC2CCCN(Cc3c(C)nn(C(C)C)c3C)C2)o1 (configuration not stated) returned MCF10A rereplic 1%, SW480 rerep 1%, TDP1 cell noCPT -23%, TDP1 cell CPT -10%, BCR signal inh 0% and IL1B secr inh 1.
Screening COc1ccc(S(=O)(=O)N2CCOC23CCN(S(=O)(=O)c2cc(C)ccc2OC)CC3)cc1 returned MCF10A rereplic 2%, SW480 rerep -5%, TDP1 cell noCPT -19%, TDP1 cell CPT -30%, BCR signal inh 3% and IL1B secr inh 10.
CCN(CC)c1ccc(N=Cc2cc(Br)ccc2O)cc1 was read as MCF10A rereplic inconclusive, SW480 rerep 10µM*, TDP1 cell noCPT inconclusive, TDP1 cell CPT 16µM*, BCR signal inh -13% and IL1B secr inh -2.
For COCCn1c(SCC(=O)NC(C)c2ccc(F)cc2)nc2ccccc21 (configuration not stated) the results were MCF10A rereplic inconclusive, SW480 rerep inconclusive, TDP1 cell noCPT -20%, TDP1 cell CPT -9%, BCR signal inh 12% and IL1B secr inh -2.
CCCCOc1c(Cl)cc(CNC(C)(C)CO)cc1OCC was read as MCF10A rereplic -1%, SW480 rerep 1%, TDP1 cell noCPT -24%, TDP1 cell CPT inconclusive, BCR signal inh 1% and IL1B secr inh -10.
For O=C(Cc1nc2ccccc2[nH]1)c1ccc(Br)cc1 the results were MCF10A rereplic inconclusive, SW480 rerep inconclusive, TDP1 cell noCPT inconclusive, TDP1 cell CPT inconclusive, BCR signal inh 0% and IL1B secr inh -60*.
For O=C(c1cc(COc2ccc(F)c(F)c2)on1)N1CCN(C2CCCCC2)C(=O)C1 the results were MCF10A rereplic 3%, SW480 rerep -23%, TDP1 cell noCPT 23µM*, TDP1 cell CPT inconclusive, BCR signal inh 9% and IL1B secr inh 5.
`O=C1C(C2=C(O)c3ccccc3C2=O)=Nc2ccccc21` gave MCF10A rereplic 23µM*, SW480 rerep inconclusive, TDP1 cell noCPT 15µM*, TDP1 cell CPT 10µM*, BCR signal inh -16% and IL1B secr inh -93*.
Screening CN(C)S(=O)(=O)c1cccc(NC(=O)CSc2cccc3cccnc23)c1 returned MCF10A rereplic inconclusive, SW480 rerep inconclusive, TDP1 cell noCPT 3.3µM*, TDP1 cell CPT 3.7µM*, BCR signal inh inconclusive and IL1B secr inh -105*.
Screening CC(C)NC(=O)c1nn(C)c2c1CS(=O)(=O)c1ccccc1-2 returned TDP1 cell noCPT 0% and TDP1 cell CPT -20%.
COc1ccccc1/C=N/NC(=O)CNC(=O)c1ccc(S(=O)(=O)N2CCCC2)cc1 was read as MCF10A rereplic 14%, SW480 rerep -33%, TDP1 cell noCPT 0%, TDP1 cell CPT 1%, BCR signal inh -5% and IL1B secr inh -1.
`COc1ccc(OC)c(CN2C(=O)c3ccccc3C2c2nnnn2C2CCCC2)c1` (configuration not stated) gave TDP1 cell noCPT 16µM*, TDP1 cell CPT inconclusive and IL1B secr inh 35.
